Laboratory results reported in PubChem BioAssay (Tox21).
A number with no mark means an inactive call. Records with an inconclusive call do not appear. Entries that show only a call come without a potency. Calls of active or inactive are those of the source. Unless noted, calls come from the whole dose curve; as a rule, active = well fitted curve in the direction sought with a large enough effect in the repeat runs; inconclusive = weak or mixed curves; inactive = no such curve, though single readings can be large; an effect the other way counts as inactive or inconclusive.

Legend:
[1] = A CellTox Green Cytotoxicity Assay to monitor cytotoxicity in HepG2 cells - 8 hour (AID 1224890); note: nearly all actives have a fitted effect of over 45% in size
Procedure, shortened: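 HepG2 cells, 600/well, preincubated 5 h with CellTox Green dye, then exposed to Tox21 compounds in DMSO at 37 C for up to 40 h. Dead-cell DNA fluorescence read at the indicated time point.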

[2] = qHTS assay to identify small molecule antagonists of the estrogen receptor alpha (ER-alpha) signaling pathway using the BG1 cell line in the presence of 0.1 nM 17-beta-estradiol - cell viability counter screen (AID 1259241); note: nearly all actives have a fitted effect of over 40% in size
Procedure, shortened: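 Cytotoxicity counter-screen: live-cell protease activity measured by fluorescence (30 min reagent step) in the same wells. Cells were VM7Luc4E2 with endogenous ER-alpha and ERE-driven luciferase, treated 22 hr at 37C alongside 0.1 nM 17beta-estradiol final.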

[3] = qHTS assay to identify small molecule antagonists of the androgen receptor (AR) signaling pathway using the MDA cell line in the presence of 0.5 nM R1881 - cell viability counter screen (AID 1259242); note: nearly all actives have a fitted effect of over 45% in size
Procedure, shortened: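 MDA-kb2 cells (MMTV-luciferase, AR/GR responsive) were treated with compounds plus 0.5 nM R1881 (final) for 16 hr at 37C, 0% CO2. Viability was then read in the same wells as live-cell protease fluorescence (CellTiter-Fluor, 30 min).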

[4] = qHTS assay to identify small molecule HDAC inhibitors (AID 1259364); note: top concentration of the series differs between compounds; nearly all actives have a fitted effect of over 45% in size
Procedure, shortened: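 Wild-type HCT-116 cells, plated overnight at 37 C, exposed to compounds 2 hr at 37 C; luminogenic HDAC-Glo substrate then added 30 min at room temperature. Luminescence reports relative endogenous class I/II HDAC activity.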

[5] = qHTS assay to identify small molecule HDAC inhibitors - cell viability counter screen (AID 1259365); note: series mostly up to about 92 µM; nearly all actives have a fitted effect of over 50% in size
Procedure, shortened: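 CellTiter-Glo luminescence (30 min, room temperature) reported viability after a 2 h compound exposure at 37 C. Cells: wild-type HCT-116, 1,500 per well, seeded the night before.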

[6] = qHTS assay to identify small molecule agonists of the sonic hedgehog signaling (Shh) pathway - cell viability counter screen (AID 1259366); note: nearly all actives have a fitted effect of over 50% in size
Procedure, shortened: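 Cytotoxicity counter screen: CellTiter-Fluor reagent added after 23 h compound exposure, then 1 h at 37C and fluorescence read. Cells were 3T3 Gli1-Luc, seeded 2,000 per well and dosed 4 h post-plating.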

[7] = qHTS assay to identify small molecule antagonists of the sonic hedgehog signaling (Shh) pathway - cell viability counter screen (AID 1259367); note: nearly all actives have a fitted effect of over 55% in size
Procedure, shortened: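 Using CellTiter-Fluor, viability of Gli1-Luc reporter 3T3 cells is read by fluorescence in the wells used for the Shh luciferase assay. Treatment lasts 23 hr with conditioned medium, then reagent 1 hr at 37C.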

[8] = molecular target: Androgen receptor (Homo sapiens) (UniProt P10275); experiment: qHTS assay to identify small molecule antagonists of the androgen receptor (AR) signaling pathway using the MDA cell line in the presence of 0.5 nM R1881 (AID 1259243); note: nearly all actives have a fitted effect of over 50% in size
Sequence of Androgen receptor (Homo sapiens) (P10275 whole entry, looked up): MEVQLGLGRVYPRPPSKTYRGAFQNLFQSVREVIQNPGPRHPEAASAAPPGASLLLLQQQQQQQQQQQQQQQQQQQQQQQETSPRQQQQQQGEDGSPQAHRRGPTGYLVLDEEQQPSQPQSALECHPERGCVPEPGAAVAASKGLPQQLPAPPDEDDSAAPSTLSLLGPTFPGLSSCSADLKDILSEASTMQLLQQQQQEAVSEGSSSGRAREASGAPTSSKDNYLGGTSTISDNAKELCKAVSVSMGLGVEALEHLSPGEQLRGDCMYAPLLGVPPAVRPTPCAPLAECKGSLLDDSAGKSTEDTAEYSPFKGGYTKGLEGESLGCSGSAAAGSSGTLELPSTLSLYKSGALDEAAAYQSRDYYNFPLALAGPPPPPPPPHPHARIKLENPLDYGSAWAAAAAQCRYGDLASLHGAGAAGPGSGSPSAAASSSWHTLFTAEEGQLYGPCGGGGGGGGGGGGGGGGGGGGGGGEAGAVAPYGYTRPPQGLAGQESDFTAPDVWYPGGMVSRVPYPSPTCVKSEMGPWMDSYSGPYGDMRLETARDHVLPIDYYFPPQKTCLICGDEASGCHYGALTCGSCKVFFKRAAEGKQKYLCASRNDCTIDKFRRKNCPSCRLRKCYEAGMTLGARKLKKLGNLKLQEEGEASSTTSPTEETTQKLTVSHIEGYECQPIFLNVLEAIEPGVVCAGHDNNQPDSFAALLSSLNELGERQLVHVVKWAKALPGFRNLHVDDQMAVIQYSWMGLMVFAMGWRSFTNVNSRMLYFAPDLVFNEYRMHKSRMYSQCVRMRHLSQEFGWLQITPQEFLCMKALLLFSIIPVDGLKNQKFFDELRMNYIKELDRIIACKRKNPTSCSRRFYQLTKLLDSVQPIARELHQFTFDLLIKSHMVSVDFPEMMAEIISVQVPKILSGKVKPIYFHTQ
Procedure, shortened: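 MDA-kb2 cells (MMTV-luciferase, responsive to AR and GR) at 3,000/well, rested 5 h at 37C, 0% CO2, then given compounds plus 0.5 nM R1881 (final) for 16 hr. Luciferase read with ONE-Glo after 30 min at room temperature.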

[9] = molecular target: Estrogen receptor (Homo sapiens) (UniProt P03372); experiment: qHTS assay to identify small molecule antagonists of the estrogen receptor alpha (ER-alpha) signaling pathway using the BG1 cell line in the presence of 0.1 nM 17-beta-estradiol (AID 1259244); note: nearly all actives have a fitted effect of over 50% in size; note: potency is the fitted concentration of half-maximal effect
Sequence of Estrogen receptor (Homo sapiens) (P03372 whole entry, looked up): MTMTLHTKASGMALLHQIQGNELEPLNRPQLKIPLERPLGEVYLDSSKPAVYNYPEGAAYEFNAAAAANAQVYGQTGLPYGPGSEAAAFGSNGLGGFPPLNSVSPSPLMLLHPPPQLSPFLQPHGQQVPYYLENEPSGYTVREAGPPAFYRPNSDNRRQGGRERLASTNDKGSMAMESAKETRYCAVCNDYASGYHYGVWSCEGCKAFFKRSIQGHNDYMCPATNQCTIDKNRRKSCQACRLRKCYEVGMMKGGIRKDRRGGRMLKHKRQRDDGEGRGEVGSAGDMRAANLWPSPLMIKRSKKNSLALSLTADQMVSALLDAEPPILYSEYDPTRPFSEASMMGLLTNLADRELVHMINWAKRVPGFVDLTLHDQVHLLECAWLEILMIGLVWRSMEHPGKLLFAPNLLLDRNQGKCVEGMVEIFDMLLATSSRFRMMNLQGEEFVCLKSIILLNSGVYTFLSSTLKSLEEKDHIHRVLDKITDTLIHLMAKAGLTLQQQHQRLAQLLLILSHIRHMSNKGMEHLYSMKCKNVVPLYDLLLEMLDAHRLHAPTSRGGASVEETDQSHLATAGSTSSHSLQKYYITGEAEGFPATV
Procedure, shortened: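 VM7Luc4E2 cells (endogenous full-length ER-alpha, 4×ERE-luciferase), kept 5 days in phenol red-free, charcoal-stripped FBS medium; 4,000 cells/well. Compounds added with 0.1 nM (final) 17beta-estradiol, 22 hr at 37C; luminescence read with ONE-Glo after 30 min.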

[10] = qHTS assay to identify small molecule phospholipidosis (PLD) inducers (AID 1259344; active = well fitted curve in the direction sought with a large enough effect; an effect the other way counts as inactive or inconclusive)
Procedure, shortened: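 Fluorescent phospholipid staining (LipidTOX Red) measured by automated microscopy in fixed HepG2 cells after 24 h treatment; nuclei counterstained with Hoechst 33342; amiodarone as reference inducer.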

| SMILES | Potency [1] | Potency [2] | Potency [3] | Potency [4] | Potency [5] | Potency [6] | Potency [7] | Potency [8] | Potency [9] | outcome [10] |
| --- | --- | --- | --- | --- | --- | --- | --- | --- | --- | --- |
| COc1ccc([C@@H]2Sc3ccccc3NC(=O)[C@@H]2O)cc1 | inactive | inactive | inactive | inactive | inactive | inactive | inactive | – | – | – |
| O=C(O)c1ccc(CO)o1 | inactive | inactive | inactive | – | – | inactive | inactive | – | – | – |
| Cc1ccc(Nc2nccc(N(C)c3ccc4c(C)n(C)nc4c3)n2)cc1S(N)(=O)=O | inactive | inactive | inactive | inactive | inactive | – | inactive | – | – | – |
| CC1=CC(=O)CC(C)(C)C1(O)/C=C/C(C)=C\C(=O)O (stereo unspecified) | inactive | inactive | inactive | inactive | inactive | inactive | inactive | – | – | – |
| O=C(O)c1snc(Cl)c1Cl | inactive | inactive | inactive | inactive | – | inactive | inactive | – | – | – |
| CCCCCCCCSCCO | inactive | inactive | – | inactive | inactive | inactive | inactive | inactive | – | – |
| CCn1cc(C(=O)O)c(=O)c2cc(F)c(N3CCNCC3)nc21 | inactive | inactive | – | inactive | inactive | inactive | inactive | – | inactive | inactive |
| C=CC(C)=CCC=C(C)C | inactive | inactive | inactive | inactive | inactive | inactive | inactive | – | – | – |
| O=C(O)C(Cc1cc(I)c(O)c(I)c1)c1ccccc1 (stereo unspecified) | inactive | inactive | – | – | inactive | inactive | inactive | – | inactive | inactive |
| C[C@]12CCC(=O)C=C1C=C[C@@H]1[C@@H]2CC[C@@]2(C)[C@H]1CC[C@@]21CCC(=O)O1 | inactive | inactive | inactive | inactive | – | inactive | inactive | – | – | – |
| CCC(C(=O)OCCOCCN(CC)CC)c1ccccc1 (stereo unspecified) | inactive | inactive | – | inactive | inactive | inactive | – | – | inactive | inactive |
| C=CCNc1nc(NCC=C)nc(N2CCN(C(c3ccc(F)cc3)c3ccc(F)cc3)CC2)n1 | inactive | inactive | – | inactive | inactive | inactive | inactive | – | 11.9 µM (active) | – |
| CC(C)CCCC(=O)O | inactive | inactive | – | inactive | – | inactive | – | – | inactive | – |
| CCCCCCOC(=O)CCCCCCCC(=O)OCCCCCC | inactive | inactive | – | inactive | inactive | inactive | inactive | – | – | – |
